Experiment [1] is described as follows: inhibitors of TNFa-induced NFkB p65 translocation, primary screen, imaging, HUVEC, MLSMR starter and 10KST1 sets (AID 438;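 active = inhibition above 20% together with a positive visual image hit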;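 note: compound added about 3h40 before a 20 min TNFalpha stimulation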;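 for inhibition: signal is the nuclear over cytoplasmic p65 intensity ratio per well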). Conditions: HUVEC TNFa-induced p65 nuclear translocation; cell count: measured here: nuclei count (cytotoxicity indicator), at 2.08 µM; inhibition: at 2 µM, stronger effect = higher value, 0% TNFa-plus-vehicle, 100% no-TNFa wells.
Experiment [2] is described as follows: reduction of polyQ htt aggregates in cells – imaging, exon1htt(103Q)mCFP cells, high-content imaging, primary screen (AID 483;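 active = visual image review flags a hit and inhibition of aggregation exceeds 20%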;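 note: compound exposure lasted 3 days before fixation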;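 for nuclei count: percent of the per-plate median nuclei count of sample wells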). Conditions: exon1htt(103Q)mCFP cell line, aggregate imaging, at 2 µM; inhibition of aggregation: stronger effect = higher value; nuclei count: measured here: cell count, toxicity.
Experiment [3] can be described thus: endothelial E-selectin expression blockers – imaging, HUVEC, immunofluorescence, MLSMR starter and 10KST1 sets, primary screen (AID 487;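 active = visually confirmed hit in the image check and inhibition above 20%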;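 for inhibition: signal is fraction of cell area covered by stained E-selectin grains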;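 for nuclei count: 100% = median nuclei count of all wells on the same plate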). Conditions: HUVEC TNFalpha-induced E-selectin immunofluorescence imaging, at 2 µM; inhibition: stronger effect = higher value; nuclei count: measured here: cell number, toxicity.
Experiment [4] concerns the target Voltage-gated potassium channel subunit beta-2 (Rattus norvegicus) (UniProt P62483). Kind of experiment: inhibitors of rat Kvbeta2 reductase activity – biochemical, NADPH fluorescence, primary screen (AID 622;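 active = fluorescence slope higher than the sample average by over 3 SD, cut at about -0.22 in these data, passing the limit was not always enough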;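 note: slope of raw intensity against log time taken from 70 to 1610 s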). Conditions: recombinant KvBeta, 4-cyanobenzaldehyde reduction, at 10 µM, stronger effect = higher value.
For experiment [5] the target is unchanged. As to the kind of experiment: enhancers of rat Kvbeta2 NADPH turnover – biochemical, NADPH fluorescence, primary screen (AID 623;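 active = NADPH fluorescence slope more negative than the mean of all samples by about 3 SD, 99.7% confidence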;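 note: fluorescence intensity change per second fitted from 20 to 320 s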). Conditions: Recombinant KvBeta, NADPH fluorescence decrease slope, 10 min; at 10 µM; stronger effect = lower value.
The target of experiment [6] is Alpha-2C adrenergic receptor (Homo sapiens) (UniProt P18825). As to the kind of experiment: compounds altering alpha2C-coupled GIRK flux – cell-based, HEK293 alpha2C/GIRK1/2, thallium flux, primary screen (AID 624).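 Note: slope of fluorescence ratio to pre-addition baseline per second over 15 to 24 s.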 Conditions: thallium flux BTC fluorescence, at 10 µM, actives lie on both sides.
Chain of Alpha-2C adrenergic receptor (Homo sapiens) (P18825 whole entry, looked up): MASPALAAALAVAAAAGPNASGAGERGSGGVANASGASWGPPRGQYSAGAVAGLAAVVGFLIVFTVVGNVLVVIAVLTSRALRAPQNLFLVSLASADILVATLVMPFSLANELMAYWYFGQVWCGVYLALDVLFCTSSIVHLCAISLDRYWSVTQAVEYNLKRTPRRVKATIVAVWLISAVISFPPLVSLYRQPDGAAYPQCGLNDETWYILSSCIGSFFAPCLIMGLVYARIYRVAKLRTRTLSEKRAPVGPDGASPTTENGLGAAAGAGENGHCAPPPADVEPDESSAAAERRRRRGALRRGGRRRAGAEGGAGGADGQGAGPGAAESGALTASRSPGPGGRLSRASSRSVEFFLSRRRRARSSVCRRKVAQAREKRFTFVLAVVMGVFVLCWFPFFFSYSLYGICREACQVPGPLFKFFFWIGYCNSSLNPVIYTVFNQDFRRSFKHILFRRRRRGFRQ
A short description of experiment [7]: blockers of RIG-like receptor reporter activation – cell-based, Sendai virus stimulus, luciferase, 10K MLSCN set, TLR/RLR signaling modifier project, primary screen (AID 602276;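 active = inhibition at or above 50% at 10 µM; inactive = inhibition below 50%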;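 note: firefly luciferase from ISG56 promoter only with Renilla not read in this screen; 0% = Sendai virus plus DMSO and 100% = medium plus DMSO without virus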). Conditions: HEK293 RL24 IRF3 luciferase reporter, at 10 µM, stronger effect = higher value.
Experiment [8] in a line: TLR3 IRF3 reporter activation blockers – cell-based, poly I:C stimulus, luciferase, 10K MLSCN set, primary screen (AID 602277;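 active = inhibition of the reporter signal at or above 50%; inactive = inhibition below 50%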). Conditions: HEK293-TLR3 RL24 IRF3 luciferase reporter, at 10 µM, stronger effect = higher value. A general note: In a reporter assay the amount or activity of a reporter protein is the signal.

The source made the active and inactive calls.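 Rule for the calls, unless noted: active = fluorescence slope after compound addition differing from the mean of all screened samples at 99.7% confidence, in either direction; inactive = the rest.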

Chain of Voltage-gated potassium channel subunit beta-2 (Rattus norvegicus) (P62483 whole entry, looked up): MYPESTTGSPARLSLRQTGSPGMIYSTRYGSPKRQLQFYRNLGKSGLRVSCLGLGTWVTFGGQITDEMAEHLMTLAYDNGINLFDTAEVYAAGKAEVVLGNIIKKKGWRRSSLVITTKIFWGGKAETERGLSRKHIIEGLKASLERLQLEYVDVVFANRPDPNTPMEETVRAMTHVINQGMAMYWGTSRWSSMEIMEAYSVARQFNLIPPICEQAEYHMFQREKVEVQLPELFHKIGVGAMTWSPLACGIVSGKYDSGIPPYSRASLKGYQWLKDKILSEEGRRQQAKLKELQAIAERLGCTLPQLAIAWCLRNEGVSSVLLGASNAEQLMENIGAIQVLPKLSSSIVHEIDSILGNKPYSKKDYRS

A word on the inhibition: it is the relative decrease from the control value, in per cent. Turning to `CC(=O)Nc1cccc(OCC(O)Cn2cnc3ccccc32)c1` (stereo not given), in experiment [1], the cell count came to 632. The inhibition was -20.4% (inactive) in experiment [1], -23.9% (inactive) in experiment [3], 14.1% (inactive) in experiment [7] and 25.8% (inactive) in experiment [8]. Also, the inhibition of aggregation in experiment [2] was 12.1% (inactive). Also, the nuclei count in experiment [2] stood at 101%; in experiment [3] it was 107%. The fluorescence slope in experiment [4] was -0.674 (inactive). Besides, the NADPH fluorescence slope in experiment [5] is 1.3e-05 (inactive). The slope in experiment [6] is 0.00619 (inactive).

`Cc1ccc(S(=O)(=O)Cn2nnnc2CN(Cc2ccco2)CC2CCCO2)cc1` (stereo not given): the cell count in experiment [1] worked out at 380. Further, the inhibition in experiment [1] is -1% (inactive); in experiment [3], -58.1% (inactive); in experiment [7], -5.71% (inactive); in experiment [8] it was 0.385% (inactive). Moreover, the inhibition of aggregation in experiment [2] was 2.3% (inactive). Moreover, the results for the nuclei count in experiment [2] and in experiment [3] were 99.8% and 69.6%, respectively. The fluorescence slope in experiment [4] was -0.588 (inactive). The NADPH fluorescence slope in experiment [5] is -4.2e-05 (inactive). The slope in experiment [6] was 0.00299 (inactive).

`CCOc1cc(C(=O)NCc2ccncc2)cc(OCC)c1OCC`: in experiment [1], the cell count was 596. The inhibition in experiment [1] is 1.6% (inactive); in experiment [3] it was -121% (inactive); in experiment [7], 7.46% (inactive); in experiment [8] it was 18.3% (inactive). Moreover, the inhibition of aggregation in experiment [2] is 3.9% (inactive). Besides, the nuclei count turned out to be 100% in experiment [2] and 114% in experiment [3]. Further, in experiment [4], the fluorescence slope was -0.407 (inactive). In experiment [5], the NADPH fluorescence slope is -4.6e-05 (inactive). Further, in experiment [6], the slope is 0.00658 (inactive).

For `Cc1cccc(Cc2c(C)nc3nc(SCC(=O)NCc4ccco4)nn3c2C)c1`, the cell count in experiment [1] is 389. For the same molecule, the inhibition in experiment [1] is 0.3% (inactive); in experiment [3], -79.7% (inactive); in experiment [7] it was 10.8% (inactive); in experiment [8] it was 27.6% (inactive). For the same molecule, the inhibition of aggregation in experiment [2] is 5.8% (inactive). Moreover, the nuclei count in experiment [2] was 85.7%; in experiment [3], 101%. Moreover, the fluorescence slope in experiment [4] was -0.463 (inactive). Moreover, the NADPH fluorescence slope in experiment [5] was -5.1e-07 (inactive). The slope in experiment [6] is 0.00687 (inactive).

Consider `CCOC(=O)C(CC)Sc1nc2c(c(=O)[nH]c(=O)n2C)n1C/C=C(/C)Cl` (stereo not given), for which the cell count in experiment [1] worked out at 775. For the same molecule, the inhibition in experiment [1] is -12.9% (inactive); in experiment [3] it was 18.5% (inactive); in experiment [7], 14.5% (inactive); in experiment [8], 19.1% (inactive). The inhibition of aggregation in experiment [2] was 18% (inactive). Moreover, the nuclei count in experiment [2] worked out at 96.3%; in experiment [3], 106%. For the same molecule, the fluorescence slope in experiment [4] was -0.601 (inactive). Moreover, the NADPH fluorescence slope in experiment [5] is -6.7e-05 (inactive). Moreover, the slope in experiment [6] was 0.00361 (inactive).

As to `Cc1c(C(=O)O)c(-c2ccccc2)nn1-c1ccccc1`, in experiment [1], the cell count is 119. The inhibition is 12.1% (inactive) in experiment [1], -11.7% (inactive) in experiment [3], 15% (inactive) in experiment [7] and -3.71% (inactive) in experiment [8]. In addition, the inhibition of aggregation in experiment [2] was 3.2% (inactive). For the same molecule, the nuclei count in experiment [2] came out at 85.6%; in experiment [3] it was 127%. The fluorescence slope in experiment [4] was -0.39 (inactive). In experiment [5], the NADPH fluorescence slope was -0.000126 (inactive). The slope in experiment [6] is 0.00692 (inactive).

Turning to `Cn1c(/C=N/n2cnnc2)nc2ccccc21`, the cell count in experiment [1] was found to be 448. For the same molecule, the inhibition in experiment [1] is 3.5% (inactive); in experiment [3], -12.1% (inactive); in experiment [7], 6.17% (inactive); in experiment [8], 35.3% (inactive). In addition, the inhibition of aggregation in experiment [2] is -4.4% (inactive). The figures for the nuclei count in experiment [2] and in experiment [3] were 114% and 123%, respectively. Also, the fluorescence slope in experiment [4] was -0.0404 (active). Further, the NADPH fluorescence slope in experiment [5] was -7e-06 (inactive). In addition, the slope in experiment [6] is 0.00495 (inactive).

Regarding `Nc1cc(N)cc(-c2nc3ccccc3o2)c1`, in experiment [1], the cell count was 595. Further, the inhibition was -1.3% (inactive) in experiment [1], -53.9% (inactive) in experiment [3], -12.2% (inactive) in experiment [7] and -26% (inactive) in experiment [8]. The inhibition of aggregation in experiment [2] was -3.7% (inactive). In addition, the figures for the nuclei count in experiment [2] and in experiment [3] were 109% and 116%, respectively. Moreover, the fluorescence slope in experiment [4] was -0.56 (inactive). In experiment [5], the NADPH fluorescence slope was -4.4e-05 (inactive). Further, the slope in experiment [6] is 0.00618 (inactive).

Regarding `CCOc1ccccc1NC(=O)CC1Nc2cc(C)c(C)cc2NC1=O` (stereo not given), the cell count in experiment [1] is 374. Besides, the inhibition was 1.8% (inactive) in experiment [1], -48.5% (inactive) in experiment [3], 14.6% (inactive) in experiment [7] and 26% (inactive) in experiment [8]. In addition, the inhibition of aggregation in experiment [2] was 23.2% (inactive). Further, the nuclei count amounted to 94.4% in experiment [2] and 105% in experiment [3]. Moreover, in experiment [4], the fluorescence slope was -0.265 (inactive). Also, the NADPH fluorescence slope in experiment [5] is -1.1e-05 (inactive). In experiment [6], the slope was 0.00531 (inactive).

For the molecule `CCOC(=O)c1cccc(NC(=O)CSc2nnc(-c3cccnc3)n2C)c1`, in experiment [1], the cell count was determined as 505. Also, the inhibition was -0.3% (inactive) in experiment [1], -100% (inactive) in experiment [3], 8.88% (inactive) in experiment [7] and 10.4% (inactive) in experiment [8]. The inhibition of aggregation in experiment [2] is 8.9% (inactive). The values for the nuclei count in experiment [2] and in experiment [3] were 97.6% and 134%, respectively. Besides, the fluorescence slope in experiment [4] was -0.285 (inactive). Moreover, the NADPH fluorescence slope in experiment [5] is -5.6e-05 (inactive). In experiment [6], the slope is 0.00612 (inactive).

The values are drawn from PubChem BioAssay.
